Assay outcomes from PubChem.
ADAM17 inh: inhibitors of human ADAM17. P78536. recombinant ADAM17, EDANS/DABCYL FRET peptide cleavage. inhibition, % at 6.95 µM. 370,000 compounds, 0.83% hits;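 active = inhibition above the mean of compounds lying between control limits plus 3 SD, set per campaign, cut at about 8.5% in these data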;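 note: 0% = DMSO-only wells as the low control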
Rce1 inhib: yeast Ras-converting enzyme inhibition; calls only; AID 2563; yeast membranes, quenched prenylated peptide cleavage fluorescence; 290,000 compounds, 0.27% hits; Q03530;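 active = fall in fluorescence gain of 50% or more versus controls, with final raw signal at or below 3038400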;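 note: plate controls were neutral control wells for no effect and wells lacking membranes for full effect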
ADAM10 inh: inhibitors of human ADAM10. O14672. inhibition, % at 7 µM. 370,000 compounds, 0.62% hits. recombinant ADAM10, EDANS/DABCYL FRET peptide cleavage, 3 h;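 active = inhibition above a per-campaign cutoff equal to the mean of compounds falling between control-based bounds plus 3 SD, cut at about 20% in these data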;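 note: 0% = DMSO wells while the 100% control is not disclosed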
Target sequence (O14672 214-748 limits assumed): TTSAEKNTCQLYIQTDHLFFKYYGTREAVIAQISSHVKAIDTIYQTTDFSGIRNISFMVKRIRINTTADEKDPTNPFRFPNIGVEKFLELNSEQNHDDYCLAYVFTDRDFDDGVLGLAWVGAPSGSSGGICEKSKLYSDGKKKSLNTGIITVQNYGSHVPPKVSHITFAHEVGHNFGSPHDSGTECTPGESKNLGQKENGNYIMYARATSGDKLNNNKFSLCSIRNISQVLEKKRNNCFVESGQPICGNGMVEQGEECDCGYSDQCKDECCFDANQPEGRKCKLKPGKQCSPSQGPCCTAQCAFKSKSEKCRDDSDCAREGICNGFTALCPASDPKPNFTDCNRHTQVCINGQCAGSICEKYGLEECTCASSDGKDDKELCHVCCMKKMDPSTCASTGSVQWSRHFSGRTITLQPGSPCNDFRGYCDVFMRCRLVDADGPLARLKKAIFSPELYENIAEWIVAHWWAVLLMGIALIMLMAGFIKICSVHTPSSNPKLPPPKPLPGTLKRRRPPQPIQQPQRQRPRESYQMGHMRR
PLC-beta3 inh: PLC-beta3 (human) inhibition, primary screen; Q01970; Purified PLC-beta3, fluorogenic substrate, fluorescence; inhibition, % at 12.2 µM; 370,000 compounds, 0.18% hits; AID 720704; in the data active = inhibition above about 11%;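 note: 0% = median of compound wells on plate and 100% = full blocker control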
PLCg1 inh: inhibitors of human phospholipase C gamma1; P19174; purified PLC-gamma1, fluorogenic substrate, fluorescence; inhibition, % at 12.2 µM; 370,000 compounds, 0.84% hits; AID 720700; in the data active = inhibition above about 9.5%
ADAM10 ctr: inhibits human ADAM10 in ADAM17 exosite counter-screen | shares compounds with ADAM17 inh | recombinant ADAM10, EDANS/DABCYL FRET peptide cleavage, 3 h | inhibition, % at 6.95 µM | 2,900 compounds, 47% hits;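 active = mean inhibition over the triplicate runs exceeds the activity threshold set in the earlier primary screen, cut at about 20% in these data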;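 note: 0% = DMSO wells and 100% = marimastat wells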
ADAM17 confirm: human ADAM17 inhibition, confirmation. shares compounds with ADAM17 inh. 2,900 compounds, 65% hits. recombinant ADAM17, EDANS/DABCYL QFRET peptide cleavage. inhibition, % at 6.95 µM. AID 743257;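 active = mean inhibition across replicates above the hit cutoff set in the primary screen, cut at about 8.5% in these data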;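 note: 0% = DMSO wells and 100% = marimastat wells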
Starred values were filed as active, the others as inactive; i = inactive; nt = not tested or not shown. Only some compounds are listed: those with a hit (about 2.1% of all), similar ones and a draw of the others.

SMILES	ADAM17 inh	Rce1 inhib	ADAM10 inh	PLC-beta3 inh	PLCg1 inh	ADAM10 ctr	ADAM17 confirm
O=C1/C(=C\c2cccc(O)c2)SC(=S)N1Cc1ccccc1	8.8*	i	10	-7	6	13	6
N#Cc1cccc(NC(=O)c2cc(C3CCCCN3S(=O)(=O)c3ccccc3)on2)c1 (configuration not stated)	12*	nt	14	-1	7	18	12*
Cc1ccc(S(=O)(=O)NC(C)CCc2ccccc2)cc1 (configuration not stated)	9.5*	i	8	3	4	2	6
O=C(c1ccccc1F)N1CCN(S(=O)(=O)c2ccc(S(=O)(=O)N3CCCCC3)cc2)CC1	8.8*	nt	7	6	6	-13	-4
Cc1sc2nc(SCC(=O)OC(C)C)n(C)c(=O)c2c1C	15*	i	-5	-1	8	-6	-1
Nn1c(SCc2cn3ccccc3n2)nnc1-c1ccncc1	0	i	3	-1	4	nt	nt
Cc1c(Cl)cccc1NC(=S)NCCC(c1ccccc1)c1ccccc1	9.2*	i	15	-1	10*	21*	10*
CCOc1cc(/C=N/NC(=O)C(=O)Nc2cc(Cl)ccc2C)ccc1O	2	i	-5	0	-1	nt	nt
COc1ccccc1/C=C/CN1CCSCC1	-5	i	-7	-6	-3	nt	nt
CN1CCN(CC(=O)Nc2cccc(S(=O)(=O)N(C)c3ccccc3)c2)CC1	2	nt	-7	0	-2	nt	nt
CC(C)(C)c1ccc(NC(=O)COC(=O)c2ccc(NS(=O)(=O)c3ccc(F)c(F)c3)cc2)cc1	9.6*	i	14	-5	-2	42*	20*
COc1cccc(CNC(=O)CCS(=O)(=O)c2ccc3c(c2)NC(=O)CS3)c1	8.7*	i	1	-1	3	-9	0
CS(=O)(=O)c1ccc(S(=O)(=O)N2CCN(C(=O)C(O)c3ccccc3)CC2)cc1 (configuration not stated)	1	nt	-12	1	5	nt	nt
COc1cccc(N(C)C(=O)[C@@H](C2CC2)[C@@H](O)c2ccc(Cl)cc2)c1	1	nt	2	1	1	nt	nt
Cc1csc(SCC(=O)Nc2cccc(S(=O)(=O)N3CCOCC3)c2)n1	-2	i	3	-3	-1	nt	nt
CC(C)c1ccc(N2C(=NC(=O)C3CCCO3)SC3CS(=O)(=O)CC32)cc1 (configuration not stated)	-7	i	-2	-10	-2	nt	nt
Cc1ccc(C)c(NC(=O)c2cccc(Oc3ccc([N+](=O)[O-])cc3Cl)c2)c1	9.0*	i	19	1	1	29*	16*
CC(C)OC(=O)c1ccc(NC(=O)C2C3CC4OC(=O)C2C4C3)cc1 (configuration not stated)	-4	i	0	1	-4	nt	nt
CC/C(C)=N/Nc1nc2c(c(=O)[nH]c(=O)n2C)n1Cc1ccccc1	9.1*	i	14	-20	-4	5	3
CCCN(CCC)C(=O)Nc1cc(Cl)ccc1OC	-1	i	-1	-3	3	nt	nt
O=[N+]([O-])CC(c1ccccc1)P(=O)(c1ccccc1)c1ccccc1 (configuration not stated)	16*	i	1	-3	-1	-3	32*
CCc1ccc(N(CC(=O)Nc2nc3ccc(C)cc3s2)S(=O)(=O)c2c(C)noc2C)cc1	9.7*	i	16	0	0	46*	26*
Cc1cccc(C)c1NC(=O)COC(=O)CCc1ccc(S(=O)(=O)N2CCCCC2)cc1	3	i	2	4	5	nt	nt
O=C(CSc1nnc(-c2ccccc2)n1-c1ccc(Cl)cc1)Nc1ccccc1-c1ccccc1	11*	nt	19	3	9	21*	14*
Cc1cc(C(=O)Nc2ccc3ccccc3c2)c(C)o1	1	i	1	-2	-1	nt	nt
SMILES	ADAM17 inh	Rce1 inhib	ADAM10 inh	PLC-beta3 inh	PLCg1 inh	ADAM10 ctr	ADAM17 confirm
COc1cc(/C=C2\SC(=S)N(NC(=O)c3ccccc3OC)C2=O)ccc1O	11*	i	19	-19	-10	23*	11*
COc1ccccc1N=Nc1nc(-c2ccccc2)c(-c2ccccc2)[nH]1	12*	i	18	7	3	15	10*
CCOC(=O)c1c(O)cc(OC)cc1CCc1ccccc1	9.9*	nt	-2	3	4	9	8
Cc1ccc(C)c(OCCC(=O)Nc2cccc(S(=O)(=O)N3CCCCC3)c2)c1	9.3*	nt	18	-2	2	40*	21*
O=C(CNC(=O)C1CCCCC1)NCc1ccco1	-4	i	-2	-8	-1	nt	nt
COc1ccc(NC(=O)C(=O)NCCC2CCCCN2S(=O)(=O)c2ccccc2)cc1 (configuration not stated)	-1	i	-9	4	4	nt	nt
COc1ccc(F)cc1S(=O)(=O)Nc1ccc(C)cc1	11*	i	7	6	6	13	7
O=C(NCc1cccnc1)c1ccccc1-c1ccccc1	-8	i	-11	-1	-4	nt	nt
COc1cc(C=Nn2c(-c3ccccc3F)n[nH]c2=S)ccc1OCc1ccccc1	4	nt	4	-2	4	nt	nt
O=C(CN1c2ccccc2Sc2ccccc21)N/N=C/c1ccc([N+](=O)[O-])cc1	13*	i	15	1	4	29*	17*
CS(=O)(=O)c1nc(-c2ccccc2)cc(-c2ccccc2)c1C#N	nt	i	nt	nt	nt	nt	nt
Cc1ccc(NS(=O)(=O)c2ccc(C)c(NC(=S)NCCN3CCOCC3)c2)c(C)c1	-4	nt	0	-3	3	nt	nt
CCCC(=O)N1CCCC1(C)C(=O)NCc1ccc(F)cc1Cl (configuration not stated)	-1	nt	-10	4	0	nt	nt
COC(=O)C1=C(C)N(Cc2ccc(Br)cc2)C(=S)NC1c1cccc(F)c1 (configuration not stated)	1	nt	-1	-1	3	nt	nt
O=C(NC(=S)Nc1ccc2c(c1)OCCO2)c1cccc2ccccc12	11*	i	19	4	4	18	11*
CCOc1cc(/C=N/NC(=O)COc2ccc(Cl)cc2)ccc1OS(=O)(=O)c1ccccc1	14*	i	18	3	4	37*	17*
